Assay outcomes: PubChem, Broad Institute
aSyn UTR act: Activators via SNCA 5'UTR binding, MLPCN | alpha-synuclein 5'UTR reporter, activators screen | 300,000 tested, 7.1% active | activity score, % (tested at 7.5 µM), hits read low; in the data active = activity score below about -60%
Active calls of the source: *. Not all results are given here.

`COc1cc(/C=N/NC(=O)c2ccccc2O)ccc1OCC(=O)Nc1ccccc1` gave aSyn UTR act -140*.
For Clc1ccsc1-c1ccc2ccccc2n1 the results were aSyn UTR act -113*.
Cc1ccc(F)cc1NCC(=O)Nc1ccc(Br)cc1 was read as aSyn UTR act -146*.
Cc1ccnc(NC(=O)CSc2ccc3c(c2)OCCO3)c1 was read as aSyn UTR act -114*.
`O=C1C2C3CCC(C3)C2C(=O)N1c1ccc(OS(=O)(=O)c2ccccc2)cc1` (stereo not given) gave aSyn UTR act -178*.
`Cc1ccnc(NC(=O)c2ccc(Cl)c(S(=O)(=O)N3CCCC3)c2)c1` gave aSyn UTR act -132*.
For COc1ccc(NC(=O)c2ccc(C)cc2)c(OC)c1 the results were aSyn UTR act -189*.
Screening O=C(COc1ccc2ccccc2c1Br)NC(=S)Nc1cccc(CO)c1 returned aSyn UTR act -66*.
Screening O=C(Nc1ccc2c(c1)OCO2)c1cccs1 returned aSyn UTR act -176*.
O=C(Oc1ccccc1N1C(=O)C2CCCCC2C1=O)c1ccccc1F (stereo not given) was read as aSyn UTR act -64*.
`CCOCCCNc1ccc(-c2ccccc2)nn1` gave aSyn UTR act -159*.
Cc1nc(NC(=O)CSc2nnnn2C)sc1C was read as aSyn UTR act -121*.
`Cc1ccc2nc(SCC(=O)c3ccc(Cl)s3)[nH]c2c1` gave aSyn UTR act -66*.
Screening Cc1ccc(O)c(/C=N/NC(=O)c2[nH]ncc2Br)c1 returned aSyn UTR act -113*.
For Cc1cc(OCC(=O)N2CCCC2)ccc1Cl the results were aSyn UTR act -91*.
For CN1CCN(/N=C/c2ccc(Br)cc2)CC1 the results were aSyn UTR act -118*.
Screening CN(Cc1ccccc1)S(=O)(=O)c1ccc(C(=O)Nc2nnc(C3CC3)o2)cc1 returned aSyn UTR act 60.
Cc1ccc(NC(=O)Nc2cnccn2)cc1 was read as aSyn UTR act -118*.
Screening O=C(Nc1cccc(-c2ccc(N3CCOCC3)nn2)c1)c1ccc([N+](=O)[O-])cc1 returned aSyn UTR act -99*.
Cc1cccc(NC(=O)COc2ccc(Br)cc2/C=N/O)c1 was read as aSyn UTR act -167*.
`O=C(c1ccco1)N1CCN(c2ncnc3c(-c4ccccc4)nsc23)CC1` gave aSyn UTR act -106*.
Screening CCCCNC(=O)Cn1nc([N+](=O)[O-])c([N+](=O)[O-])c1C returned aSyn UTR act -138*.
CCOC(=O)C1=C(N)n2c(s/c(=C\c3ccco3)c2=O)=C(C(=O)OCC)C1c1ccco1 (stereo not given) was read as aSyn UTR act -78*.
`C/C(=N\Nc1nc2ccccc2c(=O)n1O)c1ccco1` gave aSyn UTR act -119*.
Screening Cc1nn(Cc2c(F)c(F)c(F)c(F)c2F)c(C)c1NC(=O)c1ccc(COc2cc(Cl)ccc2Cl)cc1 returned aSyn UTR act -133*.
N/C(=N\OC(=O)c1ccc2c(c1)OCO2)c1cccc(Br)c1 was read as aSyn UTR act -146*.
O=C(c1ccc(S(=O)(=O)Cc2cc(F)ccc2F)c([N+](=O)[O-])c1)N1CCCCC1 was read as aSyn UTR act -102*.
CCCCOC(=O)c1ccc(NC(=O)/C=C/c2cccs2)cc1 was read as aSyn UTR act -88*.
Screening COc1ccc(C2NN=C(c3ccc(C)cc3)S2)cc1OC (stereo not given) returned aSyn UTR act -144*.
`S=C(Nc1ccccc1)N1N=CCC1c1ccccc1` (stereo not given) gave aSyn UTR act -153*.
Screening N#Cc1cc2c([nH]c1=S)CCCCCC2 returned aSyn UTR act -71*.
`COc1ccc2[nH]c(=O)c(-c3noc(-c4ccccc4)n3)cc2c1` gave aSyn UTR act -121*.
Screening O=C(Nc1ccccc1C(F)(F)F)c1ccc2nccnc2c1 returned aSyn UTR act -89*.
`Cc1ccc(-c2nc3ccccc3n2C)o1` gave aSyn UTR act -155*.
`O=C(Nc1ccc(Br)cn1)c1cccc(-c2cc3ccccc3oc2=O)c1` gave aSyn UTR act -112*.
`O=C(CSC1=NCCS1)Nc1nc2ccccc2s1` gave aSyn UTR act -154*.
`Cc1nn(-c2ccc(Br)cc2)c(=O)c2ccccc12` gave aSyn UTR act -113*.
N#C/C(=C\c1ccc([N+](=O)[O-])cc1)c1ccccn1 was read as aSyn UTR act -121*.
COc1cccc(OC)c1-c1nn2c(-c3ccco3)nnc2s1 was read as aSyn UTR act -78*.
`CC(=O)Nc1ccc(SCC(=O)c2cc(C)n(C)c2C)cc1` gave aSyn UTR act -69*.
Screening CCOc1ccc(N)c(SSc2cc(OCC)ccc2N)c1 returned aSyn UTR act -121*.
For CCn1nnc(NC(=O)c2ccc(C(C)(C)C)cc2)n1 the results were aSyn UTR act -112*.
For COc1ccc(C2CC2/C(=N/O)c2ccccn2)cc1 (stereo not given) the results were aSyn UTR act -86*.
`Cc1ccc(NC(=O)c2ccc(Br)o2)cc1S(=O)(=O)N(C)C` gave aSyn UTR act -125*.
For Cc1nc2ccc(C(=O)c3ccccc3)cc2[nH]1 the results were aSyn UTR act -95*.
Screening COc1ccc2cc3c(N)c(C(=O)NCc4ccco4)sc3nc2c1 returned aSyn UTR act -192*.
`CCOc1cc(NC(=S)N2CCC(C(N)=O)CC2)c(C(=O)OC)cc1OCC` gave aSyn UTR act 32.
For O=C(NNC1=NCCCCC1)Nc1ccc(Cl)cc1 the results were aSyn UTR act -68*.
Screening Cc1ccc(NC(=O)Nc2cc(S(C)(=O)=O)ccc2Cl)cc1 returned aSyn UTR act -77*.
CCc1ccc(C(=O)COC(=O)c2cccs2)cc1 was read as aSyn UTR act -139*.
`CCc1ccc(-c2ccc(SCC(=O)NCC3CCCO3)nn2)cc1` (stereo not given) gave aSyn UTR act -94*.
CC1CCc2nc(NC(=O)C3COc4ccccc4O3)sc2C1 (stereo not given) was read as aSyn UTR act 63.
`CC(=O)c1csc(Nc2ccccc2Cl)n1` gave aSyn UTR act -121*.
`O=C(Oc1c(CN2CCOCC2)cc(Cl)c2cccnc12)c1ccc(F)cc1` gave aSyn UTR act 65.
Screening N#CC(=C1CCCC1)c1nc(-c2cc3ccccc3oc2=O)cs1 returned aSyn UTR act -232*.
`O=C(Nc1ncc(Cc2cccc(Cl)c2Cl)s1)C1CCCO1` (stereo not given) gave aSyn UTR act -128*.
For COCc1nnc(NC(=O)c2cccc(NC(=O)C(C)C)c2)s1 the results were aSyn UTR act -73*.
`COC(=O)Oc1ccc(/C=C/C(=O)OC(C)C)cc1OC(=O)OC` gave aSyn UTR act -127*.
`NC(=O)c1ccccc1N/C=C/C(=O)c1ccc(F)cc1` gave aSyn UTR act -65*.
CCN(CC)c1ccc(/C=N/NC(=O)c2ccoc2C)cc1 was read as aSyn UTR act -95*.
`Cc1ccsc1/C=N/NC(=O)Nc1ccccc1` gave aSyn UTR act -162*.
Screening COc1cccc(CNc2nc3nc(C)c(Cl)c(C)n3n2)c1 returned aSyn UTR act -95*.
`COc1ccc(OC)c(C2CC(=O)N3CN(c4ccc(C)c(Cl)c4)CSC3=C2C#N)c1` (stereo not given) gave aSyn UTR act -90*.
